# Data from the supplement of paper PMC10849652.
# Targets with a hit are over-represented here; the source holds about 7,900 in all. About 0.6% of all pairs of compound and target were hits. A number with no mark means an inactive call.
# Experiments:
# Assay in all cases: log2 fold change, soluble protein after heating vs DMSO (PISA); higher = thermal stabilisation; K562 cells, 10 uM, 30 min; active = over 0.2 and 3.5 SD of the protein, either way, in both replicates (recomputed)
# [1] = compound: C1=CC(=C(C=C1Cl)C2=NC3=NC=CN=C3C(=N2)NC4=CC=NC=C4)F
# How it was run: (§1)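 Quantification of soluble protein used TMTpro 16plex LC-MS/MS, with channel sums equalised. Samples were the supernatant after 21,000xg for 90 min of pooled aliquots from K562 cells (2×10^6 cells/mL) treated with 10 μM compound for 30 min, heated for 3 min over 48°C-58°C, and extracted in PBS with 0.5% NP-40 at 4°C. Values, from duplicates, describe thermal stability against control samples on a log2 fold-change scale.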
# [2] = compound: CC(C)(O)CC(=O)NCCn1ccc2ncnc(Nc3ccc(Oc4cccc(C(F)(F)F)c4)c(Cl)c3)c21
# How it was run: as §1
# erlotinib = compound: C#Cc1cccc(Nc2ncnc3cc(OCCOC)c(OCCOC)cc23)c1 [erlotinib]
# How it was run: as §1
# [3] = compound: C1=CC(=CC=C1C2=NC3=C(N2)C=C(C=C3)C(=O)N)OC4=CC=C(C=C4)Cl
# How it was run: as §1
# [4] = compound: C1=CC2=NC=CN=C2C=C1/C=C/3\C(=O)NC(=O)S3
# How it was run: as §1
# ibrutinib = compound: C=CC(=O)N1CCC[C@@H](n2nc(-c3ccc(Oc4ccccc4)cc3)c3c(N)ncnc32)C1 [ibrutinib]
# How it was run: as §1
# [5] = compound: CC(C)C1=C2N=C(C=C(N2N=C1)NCC3=CC=CC=C3)NCCCCCCN
# How it was run: as §1
# [6] = compound: CC1=C(C(CC(=O)N1)C2=CC=C(C=C2)C(F)(F)F)C(=O)NC3=C(C=C4C(=C3)C=NN4)F
# How it was run: as §1
# [7] = compound: C/C(=N\NC(=O)C1=CC(=CC=C1)S(=O)(=O)N2CCOCC2)/C3=C(C=CC(=C3)Cl)O
# How it was run: as §1
# [8] = compound: C1=CC2=C(C=CC(=C2)/C=C\3/C(=O)NC(=NCC4=CC=CS4)S3)N=C1
# How it was run: as §1
# [9] = compound: C1=CC=C2C(=C1)C3=NNC4=CC=CC(=C43)C2=O
# How it was run: as §1
# IRAK-1-4 Inhibitor I = compound: C1COCCN1CCN2C3=CC=CC=C3N=C2NC(=O)C4=CC(=CC=C4)[N+](=O)[O-] [IRAK-1-4 Inhibitor I]
# How it was run: as §1
# [10] = compound: CC(=O)c1cnc2ccc(-c3cc(Cl)c(O)c(Cl)c3)nc2c1N[C@H]1CC[C@H](CN(C)C)CC1
# How it was run: as §1
# pinometostat = compound: CC(C)N(C[C@H]1O[C@@H](n2cnc3c(N)ncnc32)[C@H](O)[C@@H]1O)[C@H]1C[C@@H](CCc2nc3cc(C(C)(C)C)ccc3[nH]2)C1 [pinometostat]
# How it was run: as §1
# [11] = compound: C1CCN(C1)C(=O)NC2=CC=CC(=C2)NC3=NC=C(C(=N3)NCCC4=CN=CN4)Br
# How it was run: as §1
# [12] = compound: C1CN(CCC1(CC2=CC=C(C=C2)Cl)N)C3=NC=NC4=C3C=CN4
# How it was run: as §1
# [13] = compound: CC1=C(C2=C(C=C1)C(=O)C3=CC=CC=C3N2CCCN)C
# How it was run: as §1
# [14] = compound: C1=CC=C(C=C1)C2=NC(=C(N2)C3=CC=NC=C3)C4=CC(=C(C=C4)Cl)O
# How it was run: as §1
# ralimetinib = compound: CC(C)(C)Cn1c(N)nc2ccc(-c3[nH]c(C(C)(C)C)nc3-c3ccc(F)cc3)nc21 [ralimetinib]
# How it was run: as §1
# [15] = compound: CC(C)C[C@@H](C=O)NC(=O)[C@H](CC(C)C)NC(=O)[C@H](CC(C)C)NC(=O)OCc1ccccc1
# How it was run: as §1
# Sequence of UniProt Q9H1H9 (Q9H1H9 whole entry, looked up): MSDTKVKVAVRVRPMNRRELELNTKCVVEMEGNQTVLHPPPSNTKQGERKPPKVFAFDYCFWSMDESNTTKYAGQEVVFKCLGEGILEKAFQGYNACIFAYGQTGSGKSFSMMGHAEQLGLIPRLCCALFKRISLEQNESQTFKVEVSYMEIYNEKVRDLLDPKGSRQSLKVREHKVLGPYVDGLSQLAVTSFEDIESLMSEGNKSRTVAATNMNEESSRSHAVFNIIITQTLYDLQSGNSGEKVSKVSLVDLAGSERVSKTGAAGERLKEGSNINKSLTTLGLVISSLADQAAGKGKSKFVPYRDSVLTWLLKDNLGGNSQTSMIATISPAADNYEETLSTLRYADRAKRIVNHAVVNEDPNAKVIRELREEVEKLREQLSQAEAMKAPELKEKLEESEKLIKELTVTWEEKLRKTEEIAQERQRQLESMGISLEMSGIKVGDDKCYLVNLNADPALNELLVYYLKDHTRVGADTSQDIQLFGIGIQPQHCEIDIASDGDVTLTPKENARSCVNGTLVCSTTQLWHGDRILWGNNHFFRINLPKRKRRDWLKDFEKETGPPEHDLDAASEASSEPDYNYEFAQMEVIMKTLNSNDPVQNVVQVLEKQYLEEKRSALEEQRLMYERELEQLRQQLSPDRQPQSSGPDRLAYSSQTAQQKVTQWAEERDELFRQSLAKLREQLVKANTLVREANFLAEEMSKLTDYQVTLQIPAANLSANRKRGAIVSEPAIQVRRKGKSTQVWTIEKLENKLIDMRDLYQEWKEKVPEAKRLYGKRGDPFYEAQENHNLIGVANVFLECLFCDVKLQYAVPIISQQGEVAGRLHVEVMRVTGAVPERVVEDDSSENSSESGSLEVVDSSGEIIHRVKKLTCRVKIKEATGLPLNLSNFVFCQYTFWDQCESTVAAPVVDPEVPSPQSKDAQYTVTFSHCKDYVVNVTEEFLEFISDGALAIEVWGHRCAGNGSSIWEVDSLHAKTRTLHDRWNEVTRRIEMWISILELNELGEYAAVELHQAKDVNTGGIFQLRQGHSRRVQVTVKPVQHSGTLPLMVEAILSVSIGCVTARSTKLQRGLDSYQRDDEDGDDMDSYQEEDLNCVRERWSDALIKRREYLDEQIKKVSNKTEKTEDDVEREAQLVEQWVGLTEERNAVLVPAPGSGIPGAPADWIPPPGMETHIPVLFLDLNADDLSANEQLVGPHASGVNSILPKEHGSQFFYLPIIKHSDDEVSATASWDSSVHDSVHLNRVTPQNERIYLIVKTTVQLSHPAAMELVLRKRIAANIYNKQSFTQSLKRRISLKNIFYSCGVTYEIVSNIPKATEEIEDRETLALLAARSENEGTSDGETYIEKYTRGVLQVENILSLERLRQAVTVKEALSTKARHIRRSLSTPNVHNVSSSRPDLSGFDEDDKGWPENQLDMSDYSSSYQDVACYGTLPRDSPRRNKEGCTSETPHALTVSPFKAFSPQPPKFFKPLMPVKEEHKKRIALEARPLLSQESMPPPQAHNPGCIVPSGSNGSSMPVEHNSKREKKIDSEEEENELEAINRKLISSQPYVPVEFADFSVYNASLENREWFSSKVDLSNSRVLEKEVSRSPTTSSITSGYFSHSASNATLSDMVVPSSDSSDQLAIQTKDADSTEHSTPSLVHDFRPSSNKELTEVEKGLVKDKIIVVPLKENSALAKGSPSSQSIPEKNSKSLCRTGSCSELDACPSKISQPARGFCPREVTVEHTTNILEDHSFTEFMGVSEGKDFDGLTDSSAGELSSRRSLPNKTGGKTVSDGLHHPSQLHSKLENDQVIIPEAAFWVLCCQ
# Sequence of UniProt Q86VI4 (Q86VI4 whole entry, looked up): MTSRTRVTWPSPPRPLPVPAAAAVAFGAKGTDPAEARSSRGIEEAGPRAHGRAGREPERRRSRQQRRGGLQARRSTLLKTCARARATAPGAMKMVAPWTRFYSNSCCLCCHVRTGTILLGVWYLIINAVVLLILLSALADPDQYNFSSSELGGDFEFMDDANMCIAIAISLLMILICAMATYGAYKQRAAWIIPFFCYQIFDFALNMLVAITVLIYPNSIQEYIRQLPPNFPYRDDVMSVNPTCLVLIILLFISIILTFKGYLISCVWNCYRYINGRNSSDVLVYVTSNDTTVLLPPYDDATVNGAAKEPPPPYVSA
# Sequence of UniProt Q12851 (Q12851 whole entry, looked up): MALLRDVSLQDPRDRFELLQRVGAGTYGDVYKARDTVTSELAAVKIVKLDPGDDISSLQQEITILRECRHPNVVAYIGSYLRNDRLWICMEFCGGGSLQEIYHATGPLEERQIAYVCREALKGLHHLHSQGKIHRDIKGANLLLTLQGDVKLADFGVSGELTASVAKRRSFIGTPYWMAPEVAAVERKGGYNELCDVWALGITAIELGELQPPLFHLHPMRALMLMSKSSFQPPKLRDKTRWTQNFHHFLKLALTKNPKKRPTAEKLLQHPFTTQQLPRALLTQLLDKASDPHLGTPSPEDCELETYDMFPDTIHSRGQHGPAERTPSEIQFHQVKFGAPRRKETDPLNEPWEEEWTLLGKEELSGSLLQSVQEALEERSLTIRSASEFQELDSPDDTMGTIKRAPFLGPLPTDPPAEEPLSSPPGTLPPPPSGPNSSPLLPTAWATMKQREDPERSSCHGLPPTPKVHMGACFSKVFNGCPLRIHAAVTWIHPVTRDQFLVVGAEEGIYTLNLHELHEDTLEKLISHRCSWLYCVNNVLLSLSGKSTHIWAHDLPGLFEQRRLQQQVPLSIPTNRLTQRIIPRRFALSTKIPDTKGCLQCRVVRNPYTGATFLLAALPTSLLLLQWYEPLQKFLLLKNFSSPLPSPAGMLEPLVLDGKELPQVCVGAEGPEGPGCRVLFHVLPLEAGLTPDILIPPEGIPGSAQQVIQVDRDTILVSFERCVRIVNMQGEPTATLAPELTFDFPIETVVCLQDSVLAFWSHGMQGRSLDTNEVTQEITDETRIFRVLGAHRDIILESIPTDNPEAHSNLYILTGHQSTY
# Sequence of UniProt P02545 (P02545 whole entry, looked up): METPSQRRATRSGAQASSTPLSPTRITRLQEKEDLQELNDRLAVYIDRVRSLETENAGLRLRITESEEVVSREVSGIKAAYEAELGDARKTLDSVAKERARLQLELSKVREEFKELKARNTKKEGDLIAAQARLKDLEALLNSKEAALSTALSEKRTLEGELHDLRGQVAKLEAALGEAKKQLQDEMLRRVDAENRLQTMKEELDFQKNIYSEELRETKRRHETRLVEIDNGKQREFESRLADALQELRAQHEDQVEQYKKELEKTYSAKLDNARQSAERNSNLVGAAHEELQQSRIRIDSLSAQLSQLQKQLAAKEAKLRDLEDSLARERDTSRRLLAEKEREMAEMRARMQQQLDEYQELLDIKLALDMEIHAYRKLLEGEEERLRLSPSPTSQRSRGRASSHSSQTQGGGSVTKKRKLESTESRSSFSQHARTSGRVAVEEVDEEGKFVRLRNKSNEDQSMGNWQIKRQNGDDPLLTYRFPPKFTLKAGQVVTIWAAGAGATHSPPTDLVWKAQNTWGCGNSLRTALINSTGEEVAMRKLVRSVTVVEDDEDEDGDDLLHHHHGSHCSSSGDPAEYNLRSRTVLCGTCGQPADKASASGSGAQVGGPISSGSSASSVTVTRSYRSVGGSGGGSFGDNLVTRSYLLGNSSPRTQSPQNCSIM
# Sequence of UniProt Q13164 (Q13164 whole entry, looked up): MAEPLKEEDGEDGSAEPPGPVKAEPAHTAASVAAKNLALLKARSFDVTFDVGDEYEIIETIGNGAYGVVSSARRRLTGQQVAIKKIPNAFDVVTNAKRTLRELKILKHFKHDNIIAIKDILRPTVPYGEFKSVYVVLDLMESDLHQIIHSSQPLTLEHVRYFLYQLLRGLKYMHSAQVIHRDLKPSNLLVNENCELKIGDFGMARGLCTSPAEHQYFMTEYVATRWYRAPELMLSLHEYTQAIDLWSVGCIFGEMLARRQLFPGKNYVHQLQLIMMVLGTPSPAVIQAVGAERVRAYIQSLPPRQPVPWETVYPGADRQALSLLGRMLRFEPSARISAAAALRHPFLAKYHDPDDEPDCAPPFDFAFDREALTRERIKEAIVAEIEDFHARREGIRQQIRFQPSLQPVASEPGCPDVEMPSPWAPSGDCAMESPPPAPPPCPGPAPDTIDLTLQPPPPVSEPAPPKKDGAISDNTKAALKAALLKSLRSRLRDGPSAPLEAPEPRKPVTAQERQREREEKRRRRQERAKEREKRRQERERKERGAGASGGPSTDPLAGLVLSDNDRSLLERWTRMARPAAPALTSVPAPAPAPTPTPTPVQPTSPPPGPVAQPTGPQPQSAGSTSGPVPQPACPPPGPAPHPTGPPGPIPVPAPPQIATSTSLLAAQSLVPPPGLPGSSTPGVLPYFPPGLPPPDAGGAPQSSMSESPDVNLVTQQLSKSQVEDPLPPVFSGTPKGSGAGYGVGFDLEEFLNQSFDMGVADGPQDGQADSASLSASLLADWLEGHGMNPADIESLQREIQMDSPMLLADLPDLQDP
# Sequence of UniProt Q15759 (Q15759 whole entry, looked up): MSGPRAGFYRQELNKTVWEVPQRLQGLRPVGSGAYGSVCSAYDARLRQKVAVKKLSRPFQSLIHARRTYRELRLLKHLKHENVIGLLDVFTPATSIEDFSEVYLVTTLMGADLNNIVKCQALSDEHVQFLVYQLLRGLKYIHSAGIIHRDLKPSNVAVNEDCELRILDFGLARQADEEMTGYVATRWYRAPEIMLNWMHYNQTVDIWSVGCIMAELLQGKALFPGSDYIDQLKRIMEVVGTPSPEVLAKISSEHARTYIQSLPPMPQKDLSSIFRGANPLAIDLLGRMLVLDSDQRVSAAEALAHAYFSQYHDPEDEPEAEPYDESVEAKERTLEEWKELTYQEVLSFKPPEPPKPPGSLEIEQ
# Sequence of UniProt P17936 (P17936 whole entry, looked up): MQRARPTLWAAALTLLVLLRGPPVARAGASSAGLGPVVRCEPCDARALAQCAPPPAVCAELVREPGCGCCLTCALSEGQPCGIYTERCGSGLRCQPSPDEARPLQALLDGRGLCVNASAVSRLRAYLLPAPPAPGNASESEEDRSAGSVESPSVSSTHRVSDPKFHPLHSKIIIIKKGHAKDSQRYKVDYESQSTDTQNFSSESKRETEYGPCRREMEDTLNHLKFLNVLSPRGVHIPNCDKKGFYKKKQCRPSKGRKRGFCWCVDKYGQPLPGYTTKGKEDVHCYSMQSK
target,measurement,setting,value
LSR (UniProt M0QZL9),log2 fold change,[1],0.029
same,log2 fold change,[2],0.057
LOX (UniProt P28300),log2 fold change,erlotinib,-0.245
same,log2 fold change,[3],0.315
same,log2 fold change,[4],0.038
same,log2 fold change,ibrutinib,0.074
same,log2 fold change,[5],-0.218
same,log2 fold change,[6],0.144
MAPK7 (UniProt Q13164),log2 fold change,[7],0.095
same,log2 fold change,[1],0.02
same,log2 fold change,[8],0
same,log2 fold change,[9],0.14
same,log2 fold change,IRAK-1-4 Inhibitor I,-0.033
same,log2 fold change,[10],1.41 (active)
same,log2 fold change,[2],0.008
same,log2 fold change,pinometostat,0.105
MAP4K2 (UniProt Q12851),log2 fold change,[4],-0.122
same,log2 fold change,[11],-0.413
same,log2 fold change,[12],-0.172
same,log2 fold change,IRAK-1-4 Inhibitor I,0.073
same,log2 fold change,ibrutinib,-0.071
same,log2 fold change,pinometostat,0.113
same,log2 fold change,[6],0.003
same,log2 fold change,[13],0.021
MED29 (UniProt Q9NX70),log2 fold change,erlotinib,-0.016
same,log2 fold change,[7],0.008
same,log2 fold change,[3],0.062
same,log2 fold change,[8],-0.089
same,log2 fold change,[9],-0.015
same,log2 fold change,[10],-0.215
same,log2 fold change,[5],-0.038
same,log2 fold change,[6],-0.08
IKZF1 (UniProt R9R4D9),log2 fold change,[11],-0.055
same,log2 fold change,[12],-0.13
same,log2 fold change,IRAK-1-4 Inhibitor I,-0.1
same,log2 fold change,pinometostat,-0.103
same,log2 fold change,[13],0.385
IGFBP3 isoform 2 (UniProt P17936),log2 fold change,[7],-0.18
same,log2 fold change,[1],-0.094
same,log2 fold change,[8],0.049
same,log2 fold change,[9],-0.172
same,log2 fold change,[11],0.032
same,log2 fold change,[12],-0.057
same,log2 fold change,IRAK-1-4 Inhibitor I,0.115
same,log2 fold change,[10],0.097
same,log2 fold change,[2],0.196
same,log2 fold change,pinometostat,-0.004
same,log2 fold change,[13],-0.095
ITPRID2 (UniProt P28290),log2 fold change,erlotinib,0.022
same,log2 fold change,[1],-0.133
same,log2 fold change,[3],-0.268
same,log2 fold change,[14],-0.213
same,log2 fold change,IRAK-1-4 Inhibitor I,0.004
same,log2 fold change,ralimetinib,-0.025
same,log2 fold change,[2],0.238
same,log2 fold change,[5],-0.686 (active)
same,log2 fold change,[15],0.063
same,log2 fold change,pinometostat,0.03
KCNK5 (UniProt O95279),log2 fold change,erlotinib,-0.101
same,log2 fold change,[1],-0.128
same,log2 fold change,[3],0.077
same,log2 fold change,[4],0.095
same,log2 fold change,IRAK-1-4 Inhibitor I,-0.033
same,log2 fold change,ibrutinib,0.019
same,log2 fold change,[2],-0.209
same,log2 fold change,[5],-2.03 (active)
same,log2 fold change,pinometostat,0
LMNA isoform 2 (UniProt P02545),log2 fold change,[11],-0.022
same,log2 fold change,[12],0.146
same,log2 fold change,[13],-0.128
MCOLN3 (UniProt Q8TDD5),log2 fold change,erlotinib,0.244
same,log2 fold change,[3],-0.016
same,log2 fold change,[4],0.112
same,log2 fold change,[14],-0.049
same,log2 fold change,[11],0.053
same,log2 fold change,[12],0.107
same,log2 fold change,ibrutinib,-0.17
same,log2 fold change,ralimetinib,-0.057
same,log2 fold change,[5],0.019
same,log2 fold change,[15],0.029
same,log2 fold change,[6],0.03
same,log2 fold change,[13],0.08
MED25 isoform 3 (UniProt Q71SY5),log2 fold change,erlotinib,-0.038
same,log2 fold change,[7],0.026
same,log2 fold change,[3],0.005
same,log2 fold change,[8],0.048
same,log2 fold change,[4],-0.031
same,log2 fold change,[14],0.062
same,log2 fold change,[9],0.057
same,log2 fold change,[11],0.057
same,log2 fold change,[12],0.07
same,log2 fold change,IRAK-1-4 Inhibitor I,-0.087
same,log2 fold change,ibrutinib,0.039
same,log2 fold change,[10],-0.086
same,log2 fold change,ralimetinib,-0.099
same,log2 fold change,[5],0.016
same,log2 fold change,[15],-0.061
same,log2 fold change,pinometostat,0.173
same,log2 fold change,[6],-0.03
same,log2 fold change,[13],0.053
LRFN1 (UniProt Q9P244),log2 fold change,erlotinib,0.059
same,log2 fold change,[1],-0.028
same,log2 fold change,[3],0
same,log2 fold change,[4],0.004
same,log2 fold change,[14],-0.038
same,log2 fold change,[11],-0.1
same,log2 fold change,[12],0.052
same,log2 fold change,IRAK-1-4 Inhibitor I,0.105
same,log2 fold change,ibrutinib,-0.018
same,log2 fold change,ralimetinib,-0.009
same,log2 fold change,[2],0.073
same,log2 fold change,[5],0.107
same,log2 fold change,[15],0.061
same,log2 fold change,pinometostat,0.029
same,log2 fold change,[13],0.008
KIF13A isoform 4 (UniProt Q9H1H9),log2 fold change,[7],0.21
same,log2 fold change,[8],0.161
same,log2 fold change,[9],0.021
same,log2 fold change,[10],0.123
MAPRE3 isoform 2 (UniProt Q9UPY8),log2 fold change,[7],-0.003
same,log2 fold change,[8],-0.18
same,log2 fold change,[9],-0.073
same,log2 fold change,[11],0.012
same,log2 fold change,[12],-0.097
same,log2 fold change,IRAK-1-4 Inhibitor I,-0.384
same,log2 fold change,[10],-0.139
same,log2 fold change,pinometostat,-0.101
same,log2 fold change,[6],0.029
same,log2 fold change,[13],0.109
MFSD12 isoform 3 (UniProt Q6NUT3),log2 fold change,erlotinib,0.062
same,log2 fold change,[7],-0.062
same,log2 fold change,[3],0.077
same,log2 fold change,[8],-0.035
same,log2 fold change,[9],0.024
same,log2 fold change,[11],-0.088
same,log2 fold change,[12],-0.099
same,log2 fold change,[10],-0.002
same,log2 fold change,[5],-0.474 (active)
same,log2 fold change,[13],-0.066
LRRCC1 (UniProt Q9C099),log2 fold change,[7],-0.671 (active)
same,log2 fold change,[8],0.088
same,log2 fold change,[14],0.257
same,log2 fold change,[9],0.123
same,log2 fold change,[11],0.121
same,log2 fold change,[12],0.101
same,log2 fold change,[10],0.047
same,log2 fold change,ralimetinib,0.043
same,log2 fold change,[15],0.237
same,log2 fold change,[13],0.109
MAP2K5 (UniProt Q13163),log2 fold change,[7],0.021
same,log2 fold change,[8],0.277
same,log2 fold change,[14],0.145
same,log2 fold change,[9],-0.036
same,log2 fold change,IRAK-1-4 Inhibitor I,0.063
same,log2 fold change,[10],-1.19 (active)
same,log2 fold change,ralimetinib,0.066
same,log2 fold change,[15],-0.238
same,log2 fold change,pinometostat,-0.051
LAPTM4B (UniProt Q86VI4),log2 fold change,erlotinib,-0.074
same,log2 fold change,[3],-0.054
same,log2 fold change,[4],0.093
same,log2 fold change,ibrutinib,0.019
same,log2 fold change,[5],0.141
MAPK11 (UniProt Q15759),log2 fold change,erlotinib,0.169
same,log2 fold change,[3],-0.28
same,log2 fold change,[14],0.744
same,log2 fold change,[11],-0.56
same,log2 fold change,[12],0.309
same,log2 fold change,IRAK-1-4 Inhibitor I,-0.22
same,log2 fold change,ralimetinib,1.47 (active)
same,log2 fold change,[5],-0.853
same,log2 fold change,[15],-0.091
same,log2 fold change,pinometostat,-0.111
same,log2 fold change,[13],0.103
